Source: PubChem (several laboratories)
Sa ugtP lethal: compounds lethal to S. aureus RN4220 ugtP deletion mutant | OD600 growth, 16 h | growth inhibition, % (test concentration not listed) | 330,000 tested, 0.54% active | AID 1259309; in the data active = growth inhibition above about 68%;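 note: plate controls were untreated wells for no effect and antibiotic for full effect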
Mtb betalactam: beta-lactam sensitization of Mtb H37Rv; M. tuberculosis H37Rv growth with meropenem, percent inhibition; inhibition, % at 25 µM; 330,000 tested, 0.27% active; call rule not given here;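 note: growth measured after seven days incubation then overnight dye step; 0% = bacteria only wells and 100% = bacteria with antibiotic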
Mtb hypoxia inh: reduces hypoxia-regulated biosensor signal in M. tuberculosis | 300,000 tested, 0.1% active | M. tuberculosis hypoxia-regulated fluorescent reporter, fluorescence | fluorescence inhibition, % (concentration not given with the values) | AID 1159583; in the data active = fluorescence inhibition mostly above about 23%, no sharp cut-off; inactive = mostly below about 17%
RN4220 kill: S. aureus RN4220 growth inhibition; OD600, 16 h; inhibition, % (concentration not given with the values); 330,000 tested, 0.33% active; AID 1259311; in the data active = inhibition above about 85%;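 note: plate controls were untreated cells for no effect and reference antibiotic for full effect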
The depositor's hits bear a star; ? = inconclusive; · = no result shown. This is a sample that favours compounds with a hit; in the whole collection about 0.61% have one here.

SMILES	Sa ugtP lethal	Mtb betalactam	Mtb hypoxia inh	RN4220 kill
Cc1c(CC(=O)O)c(=O)oc2c(C)c3occ(-c4ccc(F)cc4)c3cc12	100*	5	-1	95*
O=C(Cn1nc2ccccc2n1)NN=Cc1cc([N+](=O)[O-])ccc1O	88*	·	6	95*
COc1cccc(NCc2cc(=O)oc3cc(C)c(O)cc23)c1	100*	-2	-2	97*
O=C(Nc1nnc(-c2ccccc2Cl)o1)c1ccc(S(=O)(=O)N2CCCCCC2)cc1	96*	95	-5	100*
CN1C(=O)C2C[C@@]3(Br)c4ccccc4N(OOSc4ccccc4)C3N2C(=O)C1Cc1ccccc1 (some centres not stated)	13	·	5	10
O=[N+]([O-])c1c(Nc2ccc(O)cc2)cc(Cl)c2nonc12	99*	101	·	100*
COc1ccc(C=NNC(=O)COc2cc(C)cc(C)c2)cc1COC(C)=O	93*	·	7	0
CCN(CC)CCCNc1nc2cc(OC)c(OC)cc2c2nc(-c3cccnc3)nn12	51	89	39*	5
O=C(CC(=O)NN=Cc1ccccc1O)NCc1cccnc1	-7	·	10	6
CCOC(=O)c1ccc(-c2c(-c3ccccc3OC)oc3ccccc23)cc1F	92*	8	10	-5
O=C(NCCCN1CCOCC1)C(=O)NN=Cc1ccccc1O	-2	·	12	3
O=C(CCN1C(=O)C2C3C=CC(C4CC34)C2C1=O)Oc1cccc2cccnc12 (configuration not stated)	98*	100	-2	100*
O=C(OCC#CCSc1nnc(-c2cccc3ccccc23)o1)c1ccc(Cl)cc1	11	7	·	5
Oc1c(Br)cc(C=Nc2ccc3nc(-c4ccccc4)[nH]c3c2)c(O)c1Br	·	11	·	·
Nc1cc(Cl)ccc1Oc1ccc2ccccc2c1	95*	·	2	-4
C#CC[N+](C)(C)CCCCCCCCCCCC	99*	19	15	99*
COc1cc(CSC)nc(-c2ccccc2)n1	5	0	7	3
C=CCNC(=O)C1CC1(c1cccc(C)c1)c1cccc(C)c1 (configuration not stated)	-6	-1	9	2
CCCCn1c(=O)[nH]c(=O)c2c1nc(-c1ccc(-c3ccc(F)cc3)o1)n2C	5	21	37*	6
Cc1ccccc1OCC(=O)NN=Cc1ccc(N2CCOCC2)o1	-6	·	1	0
COc1cccc(NCc2cc(=O)oc3cc(-c4ccccc4)c(O)cc23)c1	·	6	·	·
O=S(=O)(N=C(c1ccccc1)N1CCOCC1)c1cccs1	-4	·	·	1
CC(/C=C/c1ccco1)=NNC(=O)OC(C)(C)C	-2	·	0	0
CC1(C)SC2C(NC(=O)C(N)c3ccc(O)cc3)C(=O)N2C1C(=O)O (configuration not stated)	61	·	4	24
Cc1ccc(S(=O)(=O)N(c2nc(N(C)C)nc(N(C)C)n2)n2cnnc2)cc1	98*	4	-10	94*
SMILES	Sa ugtP lethal	Mtb betalactam	Mtb hypoxia inh	RN4220 kill
COc1ccc(Cn2ccc(=O)c(Cc3c(Cl)cccc3Cl)c2C)cc1	98*	2	3	98*
O=C(Nc1ccccc1Cc1ccccc1)c1ccccc1NS(=O)(=O)c1ccc(Cl)s1	·	-1	·	·
CCCCOC(=O)c1ccc(NC(=S)N2CCN(c3ncc4c(=O)c(C(=O)O)cn(CC)c4n3)CC2)cc1	100*	78	2	101*
CCCn1c(C(=O)OC)cc2c1ccn2-c1ccc(F)cc1	97*	25	18	15
O=c1c(Cl)nc2cc(Cl)ccc2n1CCNc1ncc(C(F)(F)F)cc1Cl	96*	100	·	33
COC(=O)C1CN(C(=O)c2ccccc2)C(=O)N1 (configuration not stated)	4	·	7	6
O=C(O)CC1SC(=NN=C2CCCCCC2)N(c2ccccc2)C1=O (configuration not stated)	-8	·	5	1
O=C(NNC1=C(C(=O)C(F)(F)F)CCC1)c1ccc(Br)cc1	100*	52	7	101*
COc1ccccc1/C=C1\SC(=S)N(NS(=O)(=O)c2ccc(C)cc2)C1=O	81	-1	-19	96*
CC(=O)NC(c1cccs1)c1cc([N+](=O)[O-])c2cccnc2c1O (configuration not stated)	39	16	16	53
Cc1cc(NN=Cc2ccc([N+](=O)[O-])o2)nc2ccccc12	18	·	4	27
O=C(COC(=O)c1cc(Cl)nc(Cl)c1)NCCc1ccc(F)cc1	1	6	26*	3
CCCCCCCCCCCCCCCC[n+]1ccc(C=NO)cc1	101*	·	12	101*
COCCCNc1nc2cc(OC)c(OC)cc2c2nc(-c3ccccc3)nn12	11	8	-6	25
C=C1c2c(Cl)ccc(O)c2C(O)=C2C(=O)[C@]3(O)C(O)=C(C(N)=O)C(=O)C(N(C)C)C3C(O)C12 (some centres not stated)	100*	·	·	100*
CCCCCc1nc2c(c(=O)c3ccccc3n2C)c(=O)n1C1CCCCCC1	100*	89	-2	99*
FC(F)(F)c1ccc2c(c1)N(CCCN1CCN(CCCl)CC1)c1ccccc1S2	101*	-1	·	100*
COc1cc(/C=C(\C#N)c2nc3ccccc3s2)cc([N+](=O)[O-])c1O	82	·	·	66
Cc1cccc(-n2c(/C=C/c3ccc([N+](=O)[O-])o3)nc3ccccc3c2=O)c1	99*	8	5	69
Cc1ccc(S(=O)(=O)N2[C@@H](c3ccc(C(C)(C)C)cc3)C(C(=O)O)=CC[C@H]2c2ccc(Cl)cc2)cc1	80	2	-4	99*
COc1ccc(C(=O)/C=C2/C(=O)Nc3ccccc32)cc1OC	·	84	·	·
O=C1CCCCC1=NNc1ccc(OCc2ccccc2)cc1	-5	·	6	5
O=C(NN=Cc1ccc(COc2ccc(Br)cc2)o1)c1ccco1	-4	·	3	7
O=C1NC(Cc2ccccc2)C(=O)N1Cc1ccccc1 (configuration not stated)	7	·	14	6
CN(Cc1c(F)cccc1Cl)C(=O)c1ccc(COc2ccccc2)cc1	100*	-2	7	97*
